Screens: PubChem, Buhrlage Lab, Dana-Farber Cancer Institute and Novartis Institutes for BioMedical Research (Cambridge, Mass)
Only some compounds are listed: those with a hit (about 13% of all), similar ones and a draw of the others.
USP7 inh – human USP7 deubiquitinase inhibition. inhibition, % at 20 µM. hit rate 0.3% among 47,000. Q93009. purified USP7, Ub-rhodamine cleavage fluorescence
USP10 inh – blocks human USP10 ubiquitin-rhodamine cleavage | Q14694 | hit rate 1.1% among 47,000 | inhibition, % at 20 µM | purified USP10, Ub-rhodamine fluorescence, 60 min | AID 1645856
USP30 inh – inhibitors of human USP30 deubiquitinase; purified USP30, Ub-rhodamine cleavage fluorescence; inhibition, % at 25 µM; hit rate 5.3% among 47,000
USP8 block – human USP8 deubiquitinase inhibition | P40818 | purified USP8, Ub-rhodamine cleavage fluorescence, 30 min | inhibition, % at 20 µM | hit rate 4.2% among 47,000 | AID 1645853
USP17 inh – blocks human USP17 ubiquitin-rhodamine cleavage; A8MUK1; inhibition, % at 50 µM; purified USP17, Ub-rhodamine cleavage fluorescence, 3 h; hit rate 6.5% among 47,000; AID 1645855
Target sequence (A8MUK1 whole entry, looked up): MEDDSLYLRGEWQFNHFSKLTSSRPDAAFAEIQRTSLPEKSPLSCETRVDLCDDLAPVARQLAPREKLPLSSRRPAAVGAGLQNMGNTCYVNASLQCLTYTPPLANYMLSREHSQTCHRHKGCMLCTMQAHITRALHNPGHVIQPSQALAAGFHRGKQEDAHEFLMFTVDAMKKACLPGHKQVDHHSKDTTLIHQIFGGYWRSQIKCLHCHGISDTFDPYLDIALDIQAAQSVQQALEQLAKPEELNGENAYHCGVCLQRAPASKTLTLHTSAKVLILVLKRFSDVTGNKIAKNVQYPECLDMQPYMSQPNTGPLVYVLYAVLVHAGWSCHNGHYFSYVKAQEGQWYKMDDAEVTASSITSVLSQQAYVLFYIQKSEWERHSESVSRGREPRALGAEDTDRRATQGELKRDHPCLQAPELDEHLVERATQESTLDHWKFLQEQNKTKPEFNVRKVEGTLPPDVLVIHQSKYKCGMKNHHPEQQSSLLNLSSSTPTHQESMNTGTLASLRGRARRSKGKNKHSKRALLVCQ
USP28 inh – inhibitors of human USP28 deubiquitinase; purified USP28, Ub-rhodamine cleavage fluorescence, 30 min; Q96RU2; hit rate 3% among 47,000; inhibition, % at 25 µM; AID 1645857
Each line names hits and unclear results; the compound was inactive in the other large screens. Cut-off read from the data, not from the text of the source: active = inhibition above about 30%; inactive = the rest.

N#Cc1ccccc1OCC(=O)N1CCC(c2nc3ccccc3o2)CC1	USP17 inh 32
COc1cc(NC(=O)Cc2csc(NC(=O)c3ccc(=O)[nH]c3)n2)cc(OC)c1OC	none
O=C(CN1CCCCC1c1nc(-c2cccc(F)c2)no1)NCc1ccccc1 (centres undefined)	none
CN(Cc1ccccc1)S(=O)(=O)c1ccc(S(=O)(=O)N2CCN(C(=O)c3cccnc3)CC2)cc1	USP30 inh 74.2
N#Cc1ccc(C(=O)Nc2ccc3c(N4CCCC4)ncnc3c2)cc1	USP17 inh 31
COc1ccc(C(=O)NCc2ccc(C(=O)Nc3ccccc3)o2)cc1	none
Cc1ccccc1CNC(=O)c1c(O)c2cnn(Cc3ccccc3)c2[nH]c1=O	none
CCOC(=O)c1noc2nc(C)n(CC(=O)Nc3cccc(C)n3)c(=O)c12	none
O=C(Nc1cccc(-c2ccc(N3CCCC3)nn2)c1)c1c(F)cccc1F	USP17 inh 31.2
C[C@@H](NS(=O)(=O)c1ccc(F)c(Cl)c1)C(=O)NCc1cscn1	none
O=C1NC2(CCCCCC2)C(=O)N1Cc1nc(-c2ccc(Cl)cc2)no1	USP17 inh 40
CCOCC(=O)Nc1ccc(-c2nc3cccnc3s2)cc1	none
O=S(=O)(c1cccc(F)c1)N1CCN(c2nnnn2-c2ccccc2)CC1	USP17 inh 30.5
CC(C)c1cc(C(=O)N2CCOC(CCc3cc(=O)[nH]cn3)C2)on1 (centres undefined)	USP30 inh 40
CC1CC(C)CN(C(=O)CCc2nnc3ccc(N4CCCC4)nn23)C1 (centres undefined)	USP30 inh 31
O=C(NCc1nc(-c2ccc3c(c2)[nH]c(=O)n3C2CCCC2)no1)c1ccccc1	USP8 block 49.5, USP17 inh 58.2
COc1ccc(NC(=O)C2CC(=O)Nc3cc(-c4ccccc4)nn32)cc1 (centres undefined)	USP17 inh 55.9
Cc1cc(C(=O)N[C@H]2[C@H](O)[C@H](O)C[C@@H]2c2ccc(C(F)(F)F)nc2)no1	none
CCN1C[C@H]2CCN(C(=O)c3cccnc3)CC[C@H]2S1(=O)=O	none
O=C(CSc1ccc(N2CCC(C(=O)NC3CC3)CC2)nn1)Nc1cccc(Cl)c1	USP17 inh 38
CC(=O)Nc1ccc(N2C(=O)c3cc(-c4ccco4)nn3CC2(C)C(=O)NCc2ccc(F)cc2)cc1 (centres undefined)	USP8 block 39
O=C(c1cc(F)ccc1-n1cnnn1)N1CCN(Cc2ccccc2)CC1	none
CNC(=O)C1CN(C(=O)Nc2cc(C)ccc2C)CC12CCCC2 (centres undefined)	none
COc1ccccc1C(=O)N1CCC[C@@H](Cn2nnc3c(=O)[nH]c(C)nc32)C1	none
Cc1c(-c2ccccc2)oc2c(C(=O)OCC(=O)Nc3ccccc3F)cccc2c1=O	USP17 inh 67.4
O=C(Nc1ccc(Cl)cc1)Nc1cccn2ncnc12	USP30 inh 51.7, USP28 inh 38.9
O=C(NC1CCN(Cc2ccccc2)CC1)c1[nH]nc2c1COc1ccccc1-2	USP28 inh 67
CCCCC/C=C/C(O)C(O)/C=C/c1ccc(Cl)c(O)c1CO (centres undefined)	USP17 inh 30.9
COc1cccc2sc(N3CCN(C(=O)CCc4ccccc4)CC3)nc12	none
Cc1cc(C)c2cc(CN(CCc3ccccc3)C(=O)Nc3ccccc3)c(=O)[nH]c2c1	USP17 inh 61.6
O=C(NCCN1CCOCC1)c1cc(-c2ccc(Br)cc2)nc2ccccc12	none
O=C1CC(C(=O)Nc2ccccc2)N=C(N2CCN(c3ccccc3F)CC2)N1 (centres undefined)	USP30 inh 33.2
O=S(=O)(NCC(O)c1ccccc1)c1ccc(-c2ccccn2)s1 (centres undefined)	none
O=C(Cc1ccccc1C(=O)O)Nc1cccc2ccccc12	USP8 block 71
CCc1cc(C(c2ccc(OC)cc2)N2CCOCC2)c(NC(=O)c2ccccc2)s1 (centres undefined)	none
COc1ccc(CC(NC(C)=O)C(=O)NC2CCN(c3c(Cc4ccccc4)c(C)nc4ncnn34)CC2)c(OC)c1 (centres undefined)	none
O=C(NCc1ccco1)c1ccc2c(c1)N(Cc1cccc(F)c1)C(=O)c1ccccc1S2	USP17 inh 58.3
